# Assay results taken from ChEMBL document CHEMBL3988442, “University of Dundee, Small-Polar-MMV Screening Library” (2021).
# Out of some 48,000 compounds screened, about 13,000 (27%) showed an effect of 50% or more. The list shows a part of the results.
# Tested on: Wolbachia pipientis
# Test: Anti-Wolbachia Cell-Based Screen
# Assay type: functional
# Parameters: scale not given: in the data most compounds retested in dose-response had high values
# Conditions: 5 µM
row,SMILES,Percent Effect [%]
1,CCNC(=O)N(C)C1CCN(Cc2ncc(C)c(OC)c2C)CC1,110.9
2,Cc1nc2c(c(N3CCC(O)(CN4CCCC4)CC3)n1)CCNCC2,-22.09
3,CCc1cc(N2CCN(c3ccc(Cl)cn3)CC2)n2nccc2n1,4.069
4,CC(C)Oc1cccc(CC(=O)NC2CCN(CC(N)=O)CC2)c1,-2.756
5,N#Cc1cccc(CN2CCCC2c2ccc[nH]2)c1 (configuration not stated),7.816
6,COCCN1CCN(CC(=O)N(C)Cc2ccsc2)CC1,-3.337
7,CCCNC(=O)CN1CCCC1c1nc(Cc2ccc(F)cc2)no1 (configuration not stated),-9.393
8,CC(c1ccc(F)cc1)n1ccnc1-c1cc2n(n1)CCCNC2 (configuration not stated),-9.513
9,CCN(CC)C(=O)CN(C)C1CCc2ccccc21 (configuration not stated),-5.842
10,Cc1nc(C)n(C2CCCN(C(=O)CCCNc3ncccn3)C2)n1 (configuration not stated),110
11,COCCN(C)S(=O)(=O)c1cc(C)cc(F)c1,-0.1957
12,Fc1cccc(-c2n[nH]cc2-c2nc(CN3CCOCC3)no2)c1,25.75
13,CCS(=O)(=O)c1ncc(CN(C)Cc2ccc(C)o2)n1CCOC,-4.34
14,CCc1cnc(N2CC[C@@H]3CN(CCC(C)C)S(=O)(=O)[C@@H]3CC2)nc1.O=C(O)C(F)(F)F,-2.106
15,Cc1cc(NCc2ccccc2CN2CCCCC2)n2ncnc2n1,-7.326
16,CN1CCN([C@@H]2CN(C(=O)c3cc4ccc(F)cc4[nH]3)C[C@H]2O)CC1,68.22
17,Cn1ccnc1CN1CCC2(CC(=O)N(c3ccsc3)C2)C1.O=C(O)C(F)(F)F (configuration not stated),6.522
18,CC1(C)OC(=O)N(CC(=O)N2CCC(c3ccccc3F)C2)C1=O (configuration not stated),96.35
19,O=C(c1cccs1)N1CCc2c(nc(N3CCCC3)[nH]c2=O)C1,120

row,SMILES,Percent Effect [%]
1,CC1CCN(CCCNS(=O)(=O)c2cccc(F)c2)CC1.Cl,5.28
2,FC(F)(F)c1cc(C2CCCN(c3ncccn3)C2)n2ccnc2n1 (configuration not stated),126.4
3,O=C(O)C(F)(F)F.O=C1CCC2(CCN(c3ncc(F)cn3)CC2)N1Cc1ccncc1,-48.93
4,Cc1noc(CN(C)Cc2ccc3c(c2)OCO3)n1,95.73
5,CN1CCC(c2n[nH]c(=O)n2CC2CCCCC2)CC1,16.1
6,CC(C)(C)c1ncc(C(=O)N2CCC(N3CCSCC3)CC2)c(O)n1,-20.12
7,CCc1nnc(CSc2ccccn2)o1,-8.933
8,O=C(CNc1ccc(OC2CCOC2)cc1)NCc1cccs1 (configuration not stated),90.04
9,O=C(Nc1ccc(N2CCCC2)nc1)N1CCc2sccc2C1,6.616
10,COc1cccc(NC(=O)NCc2cnn(C)c2)c1,90.55
11,Cc1cc(C)c(CNC(=O)N2CCC(N3CCCC3)CC2)c(=O)[nH]1,3.168
12,O=C(CN1CCCc2sccc2C1=O)NC1CCc2nccn2C1 (configuration not stated),7.867
13,Cc1ccc(C)c(CC(=O)NC2CCS(=O)(=O)CC2)c1,-1.123
14,Cn1ncc2c(NCC(=O)N3CCNCC3)nc(C(C)(C)C)nc21,-6.319
15,CC(=O)Nc1ccc(/C=C/c2ncc(C(=O)O)s2)cc1,35.4
16,Cc1nc(CN(C)C(=O)Nc2cccc(C)c2C)no1,98.94
17,COCC1CN(CCOc2ccc(Cl)cc2)Cc2c1cnn2C.O=C(O)C(F)(F)F.O=C(O)C(F)(F)F (configuration not stated),128.1
18,CCOCC(=O)N1CCC2(CC1)COCCN2CCOC.O=C(O)C(F)(F)F,1.249
19,CC(C)c1cc(C(=O)NCCn2nnc3ccccc32)no1,-3.58

row,SMILES,Percent Effect [%]
1,C[C@@H](N)C(=O)N1CC2(CCNCC2)c2cc(Cl)ccc21.Cl.Cl,85.61
2,CN(Cc1cnn(C)c1)S(=O)(=O)N1CCc2ccccc2C1,11.11
3,COc1cc(F)c(-n2cnc(CCNC(C)=O)c2)cc1F,-17.55
4,CCn1cnnc1CNC(=O)N1CCN(c2ccc(OC)cc2)CC1,88.94
5,Cc1ccnc2c1NC(=O)CN2C(=O)CCc1ccccc1,5.988
6,NC(=O)C1CCN(C(=O)c2cccc(CN3CCOCC3)c2)CC1,-12.72
7,Cc1cc(C2CCCN(C(=O)COc3ccc(F)cc3F)C2)n[nH]1 (configuration not stated),-1.844
8,COCC[C@]1(O)CCN(S(=O)(=O)c2ccc(C)cc2OC)C[C@H]1C,-114.9
9,COc1ccccc1-c1csc(-c2cccc(C(=O)O)c2)n1,1.276
10,O=C(NCCNc1ncccn1)c1ccc(OCc2ccccc2)nc1,-6.041
11,Cc1ccc(NC2CCN(C(=O)c3ccsc3)CC2)nn1,-4.871
12,COc1ccc(C(=O)N2C[C@H]3CC[C@@H]2CN(C)C3)cc1Cl,-11.94
13,c1ncn(CCNC2CCCN(Cc3noc(C4CC4)n3)C2)n1 (configuration not stated),10.95
14,CC(C)(C)c1cc(CN2CC[C@@H](NC(=O)c3cccnc3)[C@H](O)C2)n[nH]1,-14.75
15,CCc1csc(CNC2CCN(c3ccc(C)cc3)CC2)n1,-9.18
16,CCC(=O)N1CCc2[nH]cnc2C12CCN(C(=O)c1snnc1C)CC2,7.824
17,CCNC(=O)[C@@H]1C[C@@H](NC(=O)c2ccc(C#N)cc2)CN1CCCSC,95.48
18,CN(C)CCn1c([C@H]2CCCO2)cc2cccnc21,104.2
19,COc1ccc(CN2CCNC(=O)CC2)cc1SC(F)(F)F,-6.808
